Compound activity deposited in PubChem by Corson Lab, School of Medicine, Indiana University.
FECH block: human FECH heme synthesis enzyme inhibition | P22830 | purified FECH, Ni-mesoporphyrin absorbance 550 nm | calls only at 10 µM (by protocol) | 3.3% of 20,000 active | AID 1671448;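 active means enzyme reaction rate more than 3 SD below the solvent-only control wells on the same plate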;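 further: lower slope than DMSO wells means FECH inhibition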
* hit, by the source's call; i = inactive; + = active, no number. The entries come from a sample that favours hits as a whole.

SMILES	FECH block
Cc1ccc(CN2CCCN(Cc3ccccc3C)S2(=O)=O)cc1	i
Cc1ccccc1CN1CCCN(Cc2ccc(Cl)cc2)S1(=O)=O	i
Cc1ccnc(CC(C)N(C)Cc2ccccc2Cn2cccn2)c1 (configuration not stated)	i
CCCc1cc(C(=O)N2CCC3(CC2)C(=O)NCCN3C)ccn1	i
O=S1(=O)N(Cc2ccc(Cl)cc2)CCCN1Cc1ccccc1Cl	+
